Experimental data: PubChem BioAssay
Activity calls are given as the source filed them. Unless noted, no rule for the calls is given here.

Legend:
[1] = HepG2 liver cancer cell viability effects, profiling panel, resazurin fluorescence, 24 h, PK04 Diversity Set (AID 1172); details: higher = more signal
[2] = basal S. cerevisiae growth modulation, no modifier, primary screen, OD600, strain BY4716, 24 h, basal condition (AID 1173); details: OD600, 24 h, higher = more signal, called active from +8 up or from −8 down
[3] = MM1S myeloma cell viability, profiling panel, resazurin fluorescence, basal, 24 h, PK04 Diversity Set (AID 1174); details: higher = more signal, called active from +8 up or from −8 down;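 also: MM1S multiple myeloma cell line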
[4] = target: Dihydroorotate dehydrogenase (quinone), mitochondrial (Plasmodium falciparum (isolate 3D7)) (UniProt Q08210); test: PfDHODH enzyme inhibitors, primary screen, biochemical, C-terminal His tag, absorbance 600 nm (AID 1175); details: DCIP absorbance 600 nm, higher = more signal, called active from +8 up or from −8 down;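 also: recombinant parasite enzyme with a five histidine tag at its C terminus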
Sequence of Dihydroorotate dehydrogenase (quinone), mitochondrial (Plasmodium falciparum (isolate 3D7)) (Q08210 whole entry, looked up): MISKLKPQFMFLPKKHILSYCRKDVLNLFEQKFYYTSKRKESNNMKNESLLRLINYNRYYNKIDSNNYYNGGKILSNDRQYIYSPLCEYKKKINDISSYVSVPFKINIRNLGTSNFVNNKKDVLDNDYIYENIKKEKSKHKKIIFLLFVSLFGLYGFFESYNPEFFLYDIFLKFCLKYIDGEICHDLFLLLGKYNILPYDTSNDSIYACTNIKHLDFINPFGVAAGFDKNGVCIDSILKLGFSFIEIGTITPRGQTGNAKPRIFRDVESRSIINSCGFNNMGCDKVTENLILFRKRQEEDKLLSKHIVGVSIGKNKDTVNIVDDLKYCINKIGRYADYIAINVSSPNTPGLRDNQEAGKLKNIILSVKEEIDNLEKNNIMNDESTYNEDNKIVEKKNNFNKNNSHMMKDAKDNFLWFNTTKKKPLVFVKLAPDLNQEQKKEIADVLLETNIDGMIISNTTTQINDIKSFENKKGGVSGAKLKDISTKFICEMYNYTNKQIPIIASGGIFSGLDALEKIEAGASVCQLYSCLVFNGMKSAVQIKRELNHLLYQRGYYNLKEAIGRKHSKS

[5] = P. aeruginosa biofilm formation inhibitors, primary screen, strain PAO1, LB-PBS medium, absorbance 600 nm (AID 1176); details: P. aeruginosa PAO1 growth/biofilm, A600, 12 h; higher = more signal
[6] = S. cerevisiae RM11-1a growth modifiers, primary screen, strain RM11-1a, OD600, basal, 24 h (AID 1177); details: OD600, 24 h, higher = more signal, called active from +8 up or from −8 down;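 also: cultures grown under basal conditions with no added stressor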
[7] = E. coli acrAB mutant growth effects, primary screen, E. coli filamentation inducers, strain DRC39, OD650, 24 h (AID 1178); details: higher = more signal, called active from +8 up or from −8 down;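 also: growth measured as culture turbidity by optical density at 650 nm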
[8] = E. coli acrAB mutant growth effects, primary screen, E. coli filamentation inducers, strain DRC39, OD650, 48 h (AID 1179);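 also: screen aims at cell division blockers that make cells filament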; details: E. coli DRC39 delta-acrAB growth, higher = more signal, called active from +8 up or from −8 down
[9] = RPMI8226 myeloma cell viability, profiling panel, resazurin fluorescence, basal, 24 h, PK04 Diversity Set (AID 1180); details: higher = more signal;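 also: RPMI8826 multiple myeloma cell line at 5000 cells per well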
[10] = target: E3 ubiquitin-protein ligase XIAP (Homo sapiens) (UniProt P98170); test: XIAP binders, primary screen, biophysical, small-molecule microarray, fluorescence 635 nm (AID 1181); details: small-molecule microarray binding, higher = more signal;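 also: score merges 667 nm emission and signal to noise over triplicate slides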
Sequence of E3 ubiquitin-protein ligase XIAP (Homo sapiens) (P98170 whole entry, looked up): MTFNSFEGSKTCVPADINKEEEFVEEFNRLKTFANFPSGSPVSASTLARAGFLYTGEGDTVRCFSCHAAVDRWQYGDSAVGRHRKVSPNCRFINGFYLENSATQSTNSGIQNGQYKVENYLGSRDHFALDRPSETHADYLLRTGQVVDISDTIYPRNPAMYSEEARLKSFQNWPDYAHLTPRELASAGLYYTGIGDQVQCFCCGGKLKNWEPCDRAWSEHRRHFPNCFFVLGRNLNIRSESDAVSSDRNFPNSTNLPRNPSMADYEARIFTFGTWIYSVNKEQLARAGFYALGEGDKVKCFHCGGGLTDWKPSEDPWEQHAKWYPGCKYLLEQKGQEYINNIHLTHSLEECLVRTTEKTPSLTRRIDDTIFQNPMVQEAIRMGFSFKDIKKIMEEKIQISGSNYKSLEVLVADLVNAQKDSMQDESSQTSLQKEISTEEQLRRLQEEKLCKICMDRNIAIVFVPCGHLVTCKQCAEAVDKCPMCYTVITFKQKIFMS

[11] = test system: XIP peptide (Xip251-270) binding; test: small-molecule binders of XIP peptide, primary screen, biochemical, small-molecule microarray, fluorescence 635/667 nm, 0.1 µg/mL protein (AID 1182); details: fluorescent protein binding, 635 nm, higher = more signal, called active from +8 up or from −8 down
XIP peptide (Xip251-270) = test: small-molecule binders of XIP peptide, primary screen, biochemical, small-molecule microarray, fluorescence 635/667 nm, 0.5 µg/mL protein (AID 1183); details: small-molecule microarray binding, fluorescence 635 nm; higher = more signal
[12] = Plasmodium falciparum growth inhibition, primary screen, strain 3D7, DAPI fluorescence, 100 nL (AID 1184);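 also: parasites grown inside human red blood cells in medium with human serum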; details: P. falciparum 3D7 growth, 3 d, higher = more signal
[13] = target: Homeobox protein Hox-A13 (Mus musculus) (UniProt Q62424); test: inhibitors of HoxA13-DNA binding, primary screen, biochemical, fluorescence polarization, labeled oligonucleotide (AID 1185); details: 15 min, higher = more signal, called active from +8 up or from −8 down
Sequence of Homeobox protein Hox-A13 (Mus musculus) (Q62424 whole entry, looked up): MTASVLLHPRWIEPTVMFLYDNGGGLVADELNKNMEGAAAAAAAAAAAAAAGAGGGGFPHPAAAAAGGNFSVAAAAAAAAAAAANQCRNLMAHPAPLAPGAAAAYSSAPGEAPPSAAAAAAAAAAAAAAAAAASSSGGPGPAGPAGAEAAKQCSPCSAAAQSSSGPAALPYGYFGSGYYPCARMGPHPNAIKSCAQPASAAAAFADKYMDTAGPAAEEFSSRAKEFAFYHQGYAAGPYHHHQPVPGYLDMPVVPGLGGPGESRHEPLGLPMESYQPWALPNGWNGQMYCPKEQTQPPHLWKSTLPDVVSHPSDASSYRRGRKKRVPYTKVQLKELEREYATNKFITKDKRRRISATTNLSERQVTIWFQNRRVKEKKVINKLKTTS

[14] = inhibitors of hydroxyurea-induced Chk1 phosphorylation, primary screen, imaging, HeLa, phospho-Chk1 antibody, percent positive cells (AID 1186); details: hydroxyurea-induced phospho-Chk1 immunofluorescence imaging, higher = more signal
[15] = inhibitors of hydroxyurea-induced Chk1 phosphorylation, primary screen, imaging, HeLa, phospho-Chk1 nuclear intensity (AID 1187); details: hydroxyurea-induced phospho-Chk1 immunofluorescence imaging, higher = more signal

**Q.** Which z-score [1] does the source give for CCC(CC)C(O)C1C=CC2C(=O)NC(=O)C2N1Nc1ccc(Cl)cc1Cl (centres undefined) here?
**A.** The z-score was -1.82.

**Q.** And the z-score [2]?
**A.** The z-score was -3.65 (inactive).

**Q.** And the z-score [3]?
**A.** Its z-score is -1.46 (inactive).

**Q.** What about the composite z-score [4] of the same molecule?
**A.** Its composite z-score is 0.925 (inactive).

**Q.** What about the z-score [5] of the same molecule?
**A.** Its z-score is 1.26 (inactive).

**Q.** And the z-score [6]?
**A.** The z-score was 1.27 (inactive).

**Q.** And the z-score [7]?
**A.** Its z-score is -0.682 (inactive).

**Q.** What about the z-score [8] of the same molecule?
**A.** The z-score was -0.459 (inactive).

**Q.** What about the z-score [9] of the same molecule?
**A.** The z-score was -1.52.

**Q.** What about the composite z-score [10] of the same molecule?
**A.** The composite z-score was 0.0187.

**Q.** And the composite z-score [11]?
**A.** The composite z-score was 0.625 (inactive).

**Q.** And the composite z-score (XIP peptide (Xip251-270))?
**A.** Its composite z-score is 0.587.

**Q.** What about the z-score [12] of the same molecule?
**A.** The z-score was -0.225.

**Q.** What about the z-score [13] of the same molecule?
**A.** The z-score was -4.8 (inactive).

**Q.** And the z-score [14]?
**A.** The z-score was 0.724 (inactive).

**Q.** And the z-score [15]?
**A.** The z-score was 0.786 (inactive).

**Q.** Which z-score [1] does the source give for CC(C)=CCN[C@H](CO)c1ccccc1 here?
**A.** The z-score was -0.347.

**Q.** What about the z-score [2] of the same molecule?
**A.** The z-score was -6.22 (inactive).

**Q.** What about the z-score [3] of the same molecule?
**A.** Its z-score is -0.362 (inactive).

**Q.** And the composite z-score [4]?
**A.** Its composite z-score is -2.14 (inactive).

**Q.** And the z-score [5]?
**A.** Its z-score is -0.517 (inactive).

**Q.** What about the z-score [6] of the same molecule?
**A.** Its z-score is -0.17 (inactive).

**Q.** And the z-score [7]?
**A.** The z-score was -0.387 (inactive).

**Q.** And the z-score [8]?
**A.** The z-score was -1.49 (inactive).

**Q.** What about the z-score [9] of the same molecule?
**A.** Its z-score is -0.974.

**Q.** What about the composite z-score [10] of the same molecule?
**A.** The composite z-score was 0.213.

**Q.** And the composite z-score [11]?
**A.** The composite z-score was -0.0202 (inactive).

**Q.** What about the composite z-score (XIP peptide (Xip251-270)) of the same molecule?
**A.** Its composite z-score is -0.319.

**Q.** What about the z-score [12] of the same molecule?
**A.** The z-score was -1.72.

**Q.** And the z-score [13]?
**A.** The z-score was 0.039 (inactive).

**Q.** And the z-score [14]?
**A.** The z-score was 0.257 (inactive).

**Q.** And the z-score [15]?
**A.** The z-score was -0.0254 (inactive).

**Q.** Which z-score [1] does the source give for CC(C)C[C@@H]1NC(=O)[C@H](C(C)C)NC(=O)[C@@]23C(=O)N[C@@H](Cc4ccccc4)C2[C@H](C)[C@@]2(C)O[C@H]2C3/C=C/CC/C=C/CNC1=O (some centres undefined) here?
**A.** The z-score was 0.233.

**Q.** What about the z-score [2] of the same molecule?
**A.** The z-score was -0.399 (inactive).

**Q.** And the z-score [3]?
**A.** The z-score was -0.0691 (inactive).

**Q.** And the composite z-score [4]?
**A.** Its composite z-score is -0.313 (inactive).

**Q.** What about the z-score [5] of the same molecule?
**A.** The z-score was 0.956 (inactive).

**Q.** And the z-score [6]?
**A.** Its z-score is 0.388 (inactive).

**Q.** What about the z-score [7] of the same molecule?
**A.** The z-score was 1.04 (inactive).

**Q.** What about the z-score [8] of the same molecule?
**A.** Its z-score is 0.408 (inactive).

**Q.** And the z-score [9]?
**A.** The z-score was 0.628.

**Q.** What about the composite z-score [10] of the same molecule?
**A.** Its composite z-score is -0.243.

**Q.** And the composite z-score [11]?
**A.** The composite z-score was 0.758 (inactive).

**Q.** What about the composite z-score (XIP peptide (Xip251-270)) of the same molecule?
**A.** The composite z-score was 0.607.

**Q.** And the z-score [12]?
**A.** Its z-score is -1.4.

**Q.** And the z-score [13]?
**A.** The z-score was -6.99 (inactive).

**Q.** And the z-score [14]?
**A.** Its z-score is 0.0132 (inactive).

**Q.** And the z-score [15]?
**A.** Its z-score is 0.432 (inactive).

**Q.** With CCCCN1CC=CC23O[C@@H]4C=CCCOC(=O)C4[C@H]2C(=O)N(CCCCCCO)[C@@H]3C1=O (some centres undefined) as the molecule, how does the z-score [1] read?
**A.** The z-score was 0.0635.

**Q.** And the z-score [2]?
**A.** Its z-score is 0.254 (inactive).

**Q.** And the z-score [3]?
**A.** The z-score was -0.846 (inactive).

**Q.** What about the composite z-score [4] of the same molecule?
**A.** Its composite z-score is -1.01 (inactive).

**Q.** And the z-score [5]?
**A.** Its z-score is -0.14 (inactive).

**Q.** And the z-score [6]?
**A.** The z-score was 0.308 (inactive).

**Q.** What about the z-score [7] of the same molecule?
**A.** Its z-score is 0.013 (inactive).

**Q.** And the z-score [8]?
**A.** The z-score was 0.383 (inactive).

**Q.** And the z-score [9]?
**A.** Its z-score is -0.461.

**Q.** And the composite z-score [10]?
**A.** The composite z-score was -0.141.

**Q.** And the composite z-score [11]?
**A.** The composite z-score was 0.249 (inactive).

**Q.** What about the composite z-score (XIP peptide (Xip251-270)) of the same molecule?
**A.** The composite z-score was 0.847.

**Q.** What about the z-score [12] of the same molecule?
**A.** The z-score was -0.35.

**Q.** And the z-score [13]?
**A.** Its z-score is -4.29 (inactive).

**Q.** What about the z-score [14] of the same molecule?
**A.** The z-score was 0.809 (inactive).

**Q.** And the z-score [15]?
**A.** Its z-score is 0.79 (inactive).
